Screens: PubChem BioAssay, National Center for Advancing Translational Sciences (NCATS)
ALDH1A1 block: ALDH1A1 (human) enzyme inhibition. Purified ALDH1A1, NADH fluorescence, propionaldehyde substrate. Potency, µM (doses to about 75.3 µM), without a hit: top-dose activity, negative = inhibition, most hits filed as inhibitors. hit rate 7.3% among 220,000. AID 1030;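 note: potency is the fitted concentration of half-maximal effect; plate controls were no enzyme wells and a reference inhibitor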
PNC inhibitor: blocks assembly of the perinucleolar compartment. PC3M PTB-GFP, PNC prevalence imaging, 16 h; hits give low values. activity change (PNC), negative = inhibition, % at 10 µM. hit rate 3.1% among 140,000. AID 2417;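 active = readout at or below -70, meaning at least 70% loss of cells showing the perinucleolar compartment, a nuclear body marking cancer cells; inconclusive = readout between -30 and a set limit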;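 note: plate controls were DMSO wells for no effect and camptothecin positive control wells for full effect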
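Read-out is percentage of cells bearing a perinucleolar compartment, from automated 20x imaging of fixed, Hoechst-stained PC3M PTB-GFP cells. Cells were seeded 4 h, then exposed 16 h to compound (23 nl of library stock) in duplicate plates.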
HPGD inh: blocks human HPGD enzyme activity. P15428. purified HPGD, NADH fluorescence kinetic, PGE2 substrate. Potency, µM, without a hit: top-dose activity change, negative = inhibition, actives largely listed as inhibitors. hit rate 4.3% among 150,000. AID 894; note: potency is the fitted concentration of half-maximal effect
Target sequence (P15428 whole entry, looked up): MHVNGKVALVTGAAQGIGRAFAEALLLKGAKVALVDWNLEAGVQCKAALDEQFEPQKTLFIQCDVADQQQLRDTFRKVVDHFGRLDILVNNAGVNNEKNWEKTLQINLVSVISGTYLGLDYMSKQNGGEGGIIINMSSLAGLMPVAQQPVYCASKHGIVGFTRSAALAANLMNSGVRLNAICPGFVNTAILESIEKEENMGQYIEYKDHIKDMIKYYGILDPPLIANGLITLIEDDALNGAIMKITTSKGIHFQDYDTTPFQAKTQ
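20 nM HPGD preincubated 15 min at room temperature with compound in 50 mM Tris-HCl pH 8, 0.01% Tween 20. Started with 1 mM NAD+ and 30 uM prostaglandin E2; NADH fluorescence (360/450 nm) read 5 times over 30-s intervals, last minus first.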
Starred values were filed as active, the others as inactive; [ ] = dose if it differs, or a comment. Rows were chosen to be rich in hits. Some 11% of all compounds tested hit in one or more screens of this group. Unless noted, calls come from the whole dose curve; as a rule, active = well fitted inhibition curve with a large enough effect (not every such curve was filed as active); inconclusive = small, poorly fitted or top-dose-only effect, or another doubt; inactive = no such curve, though single readings can be large or run the other way. Unless noted, % is set by controls: 0 for no effect and ±100 for the full control effect.

Results for Cc1[nH]n(-c2ncc(-c3ccc(Cl)cc3)s2)c(=O)c1C(c1ccc(Cl)cc1)C(C#N)C#N (stereo unspecified) ?
ALDH1A1 block: inconclusive; PNC inhibitor: -26; HPGD inh: 10µM*

What do the screens show for `CC1(C)CC(=O)c2c(-c3cccnc3)n[nH]c2C1`?
ALDH1A1 block: 1%; PNC inhibitor: 30; HPGD inh: -19%

How did Cc1csc(SCC(=O)Nc2cccc(S(=O)(=O)N3CCCC3)c2)n1 do in these assays?
ALDH1A1 block: 25µM*; PNC inhibitor: -23; HPGD inh: -1%

How did Cc1nc(SCn2nnc3ccccc3c2=O)c2c(C)c(C)sc2n1 do in these assays?
ALDH1A1 block: -6%; PNC inhibitor: 30; HPGD inh: -10%

Results for Cc1onc(-c2ccccc2)c1C(=O)Nc1nnc(COc2ccc(Cl)cc2)s1 ?
ALDH1A1 block: 1.1µM*; PNC inhibitor: inconclusive; HPGD inh: 2.5µM*

Results for O=C(Nc1ccccc1N1CCOCC1)c1cccc(NS(=O)(=O)c2ccc(F)c(F)c2)c1 ?
ALDH1A1 block: -5%

Results for COC(=O)N1CCC2(CCN(Cc3nccs3)CC2)CC1 ?
ALDH1A1 block: 8%; HPGD inh: -1%

Results for CCC(C)NC(=O)C1CCC(=O)N(c2ccc3c(c2)OCO3)C1c1ccc(OC)cc1 (stereo unspecified) ?
ALDH1A1 block: 6.3µM*; PNC inhibitor: -18; HPGD inh: -1%

How did Cc1ccc2occ(C3NC(C(=O)O)CS3)c(=O)c2c1 (stereo unspecified) do in these assays?
ALDH1A1 block: inconclusive; PNC inhibitor: inconclusive; HPGD inh: -12%

Results for COc1ccc(C(NC(=O)c2cccc(F)c2)c2ccccc2)cc1 (stereo unspecified) ?
ALDH1A1 block: inconclusive; PNC inhibitor: 36

How did CC(C)n1nc(C(=O)Nc2nnc(C3CC3)s2)c2ccccc2c1=O do in these assays?
ALDH1A1 block: -3%

How did Cc1ccccc1CS(=O)(=O)c1nnc([C@H](Cc2ccccc2)NC(=O)OC(C)(C)C)o1 do in these assays?
ALDH1A1 block: 14µM*; PNC inhibitor: inconclusive; HPGD inh: 7.1µM*

What do the screens show for `COc1cc(C(=O)Nc2sc3c(c2C#N)CCN(C(C)=O)C3)cc(OC)c1OC`?
ALDH1A1 block: inconclusive; PNC inhibitor: 10; HPGD inh: -10%

What do the screens show for `CC(C)(C)NC(=O)c1ccc2nccnc2c1`?
ALDH1A1 block: 0%; PNC inhibitor: 1; HPGD inh: -12%

How did COc1cccc(OC)c1C(=O)N1CCN(c2c(Cc3ccccc3)c(C)nc3ncnn23)CC1 do in these assays?
ALDH1A1 block: -3%; PNC inhibitor: inconclusive; HPGD inh: -8%

What do the screens show for `O=C(O)c1ccc(N2Cc3ccccc3C2)cc1O`?
ALDH1A1 block: 28µM*; PNC inhibitor: 1; HPGD inh: 16µM*

Results for CN1CCN(S(=O)(=O)c2ccc(Cc3ccc(S(=O)(=O)N4CCN(C)CC4)cc3)cc2)CC1 ?
ALDH1A1 block: -13%; PNC inhibitor: inconclusive; HPGD inh: 7%

What do the screens show for `CCCC1(C(=O)OC)C=C2C(=C(C(C)C)C(=O)C2C)CN1` (stereo unspecified)?
ALDH1A1 block: inconclusive; HPGD inh: -8%

How did COc1ccc(Cl)cc1-c1nc(SCC(=O)NC2CC2)n[nH]1 do in these assays?
ALDH1A1 block: 0%

Results for COC(=O)CCC(=O)NC(=S)Nc1ccccc1F ?
ALDH1A1 block: 0%

How did N#Cc1ccc(C23CC4(C2)[C@H](CN(Cc2cccnc2)[C@@H]4c2ccccc2)C3c2ccc(C(F)(F)F)cc2)cc1 (stereo partly specified) do in these assays?
ALDH1A1 block: 1%; HPGD inh: -7%

Results for Oc1cc2c(cc1O)[C@@H](c1ccccc1)CNCC2 ?
ALDH1A1 block: 3%; PNC inhibitor: 8; HPGD inh: 20µM*

Results for O=S(=O)(NCCCN1CCN(c2ccccc2F)CC1)c1cccc2cccnc12 ?
ALDH1A1 block: inconclusive; PNC inhibitor: -28; HPGD inh: -9%

How did CCOCCCNCc1c(Cl)cccc1Cl do in these assays?
ALDH1A1 block: -4%; PNC inhibitor: 28; HPGD inh: -11%

Results for Cc1cc(C)cc(-n2ccnc2SCC(=O)Nc2ccc3c(c2)OCCO3)c1 ?
ALDH1A1 block: inconclusive; PNC inhibitor: -85*; HPGD inh: -11%

Results for C(=N\Nc1nc2ccccc2[nH]1)/C1CCCCC1 ?
ALDH1A1 block: 2%

What do the screens show for `Cc1c(C(=O)N2CCc3ccccc3C2)sc2nc(-c3ccccc3)cn12`?
ALDH1A1 block: inconclusive; PNC inhibitor: 15; HPGD inh: 7.1µM*

What do the screens show for `COc1cc(/C=N/NS(=O)(=O)c2ccc(C(C)(C)C)cc2)cc([N+](=O)[O-])c1O`?
ALDH1A1 block: 7.9µM*
